# From PubChem BioAssay
# The sample as a whole holds a higher share of hits than the screen did.
# BLM inh: blocks DNA unwinding by human BLM helicase; recombinant BLM DNA unwinding, fluorescence dequenching; Potency, µM (highest dose often 56.1 µM), actives largely listed as inhibitors; hit rate 0.2% among 350,000; P54132; AID 2528; also: nearly all actives have a fitted effect of over 35% in size
# RECQ1 helicase: inhibitors of human RECQ1 DNA helicase; RECQ1 DNA unwinding, red fluorescence kinetic read; P46063; Potency, µM (doses to about 57.3 µM), most hits filed as inhibitors; hit rate 0.54% among 240,000; also: nearly all actives have a fitted effect of over 30% in size
#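 RECQ1T1 50 nM; forked duplex (20 bp + 30-nt ss tails) 200 nM, ATP 2 mM final; pH 8.0, 2 mM MgCl2, 2.5 ug/ml poly(dI-dC); 15 min compound preincubation; discontinuous kinetic read over 2 h at RT.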
# KDM4E inh: inhibitors of human JMJD2E histone demethylase | B2RXH2 | JMJD2E catalytic domain, FDH-coupled NADH fluorescence (FDH is formaldehyde dehydrogenase) | Potency, µM (doses to about 57.1 µM), actives largely listed as inhibitors | hit rate 1.6% among 230,000; active = well fitted inhibition curve with a large enough effect, not every such curve was filed as active; inconclusive = small, poorly fitted or top-dose-only effect, or another doubt; inactive = no such curve, though single readings can be large or run the other way; also: nearly all actives have a fitted effect of over 50% in size
# L3MBTL1 inh: L3MBTL1 (human) inhibition; Q9Y468; AlphaScreen L3MBTL1–H3K9me1 peptide binding; Potency, µM (series often up to 57.1 µM), hits mostly inhibitors; hit rate 0.66% among 230,000; also: nearly all actives have a fitted effect of over 60% in size
# Target sequence (Q9Y468 whole entry, looked up): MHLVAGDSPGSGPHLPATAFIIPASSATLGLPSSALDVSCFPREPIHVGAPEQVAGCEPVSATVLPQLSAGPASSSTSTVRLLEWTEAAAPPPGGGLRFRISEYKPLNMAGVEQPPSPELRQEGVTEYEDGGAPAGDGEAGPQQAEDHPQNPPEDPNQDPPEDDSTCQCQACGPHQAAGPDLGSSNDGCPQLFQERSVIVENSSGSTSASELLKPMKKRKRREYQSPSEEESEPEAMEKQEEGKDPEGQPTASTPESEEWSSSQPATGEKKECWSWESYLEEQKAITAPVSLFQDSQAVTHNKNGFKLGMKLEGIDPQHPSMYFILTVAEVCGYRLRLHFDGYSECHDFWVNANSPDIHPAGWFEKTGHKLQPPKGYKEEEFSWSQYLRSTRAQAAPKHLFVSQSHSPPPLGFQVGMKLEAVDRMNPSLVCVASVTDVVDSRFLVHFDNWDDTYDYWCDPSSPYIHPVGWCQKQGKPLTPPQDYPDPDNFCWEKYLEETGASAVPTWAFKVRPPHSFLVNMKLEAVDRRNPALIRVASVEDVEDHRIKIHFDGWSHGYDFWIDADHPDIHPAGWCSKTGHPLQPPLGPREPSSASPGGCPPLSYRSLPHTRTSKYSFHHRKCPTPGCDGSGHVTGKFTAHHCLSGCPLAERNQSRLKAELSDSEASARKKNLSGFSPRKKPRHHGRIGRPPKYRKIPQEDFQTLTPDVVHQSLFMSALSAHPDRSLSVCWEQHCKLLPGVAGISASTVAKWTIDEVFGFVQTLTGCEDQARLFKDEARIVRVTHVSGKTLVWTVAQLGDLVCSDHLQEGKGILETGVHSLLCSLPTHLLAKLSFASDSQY
#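 L3MBTL1 (50 nM) pre-complexed 30 min with biotinylated H3(1-15)K9me1 peptide (75 nM), then compounds added for 30 min at room temperature; AlphaScreen streptavidin donor/nickel chelate acceptor beads (10 ug/mL final) read after 30 min dark incubation.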
# APE1 inh: blocks human APE1 abasic DNA cleavage | P27695 | recombinant APE1, TAMRA/BHQ-2 abasic DNA cleavage fluorescence | Potency, µM (top dose mostly 65.8 µM), most hits filed as inhibitors | hit rate 0.35% among 350,000 | AID 2517; also: nearly all actives have a fitted effect of over 55% in size
#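 Enzyme (0.75 nM final) and test compound are incubated 15 min at room temperature before adding 50 nM quenched THF abasic-site duplex. Cleavage dequenches TAMRA, followed at 525/598 nm over three reads one minute apart.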
# Numbers stand for hits; – = inactive; ? = inconclusive; · = no result given; ! = not confirmed by another sample; [ ] = remark or other dose. Unless noted, calls follow the shape of the dose curve; as a rule, active = well fitted curve in the direction sought with a large enough effect; inconclusive = small, poorly fitted or top-dose-only effect, or another doubt; inactive = no such curve, though single readings can be large; an effect the other way counts as inactive or inconclusive.
SMILES,BLM inh,RECQ1 helicase,KDM4E inh,L3MBTL1 inh,APE1 inh
CCCOP(=O)(c1ccc(N(C)C)cc1)C(O)c1ccncc1 (centres undefined),–,–,17.8µM,·,–
COc1ccc(OC)c(N=c2ssnc2Cl)c1,–,–,12.6µM,–,–
Cc1ccc(O)c2ncccc12,–,·,·,·,·
COc1ccc(Br)cc1CNc1ccc2[nH]c(=O)[nH]c2c1,–,–,?,–[11.4 µM],–
CN(C)CCCNC(=O)c1ccccn1,–,–,–,·,–
CC1=C(CC(=O)O)c2cc(F)ccc2/C1=C\c1ccc(S(C)=O)cc1 (centres undefined),?,–,35µM!,·,–
CCN(CC)c1ccc2c(-c3ccc(S(=O)(=O)O)cc3S(=O)(=O)[O-])c3ccc(=[N+](CC)CC)cc-3oc2c1,25µM,·,·,·,27µM
COc1ccc(C2=CC3=C(Br)C(=O)C(C)(OC(=O)C4CCCC4)C(=O)C3=CO2)cc1 (centres undefined),–,–,–,·,–
COc1ccc(NC(=O)C2CCN(S(=O)(=O)c3cccc4nonc34)CC2)c(OC)c1,–,·,·,·,–
O=C(NCc1ccc(/C=c2\sc3n(c2=O)CCN=3)o1)C(=O)Nc1ccccc1,–,–,–,25µM,–
COc1cc(O)c(C(C)=O)c(CC(=O)O)c1,–,?,25µM,·,8.9µM
COc1cccc(/C=N/NC(=O)c2[nH]c(C)c(C(=O)N/N=C/c3cccc(OC)c3O)c2C)c1O,–,–,25.1µM,·,–
CN(C)C1C(=O)C(C(N)=O)=C(O)[C@@]2(O)C(=O)C3=C(O)c4c(O)ccc(Cl)c4C(O)[C@H]3C[C@@H]12 (some centres undefined),–,–,?,·,–
Cc1nc(NC(=O)c2ccco2)sc1-c1csc(Nc2ccc(Cl)cc2Cl)n1,–,–,?,–,–
COc1cccc(/C=N/NC(=O)C[n+]2ccccc2)c1O,–,?,14µM,16µM,–
COc1cccc(/C=N/NC(=O)C(=O)NCc2cccnc2)c1O,–,–,10µM,?,–
COc1ccc(C(=O)O)c(O)c1OC,–,–,–,·,–
COc1ccc(N(C(=O)Cn2nnc3ccccc32)C(C(=O)NC(C)(C)C)c2ccc(OC)c(O)c2)cc1 (centres undefined),–,–,–,–,–
COc1ccc(Nc2cc(O)c3ncccc3c2)cc1,·,·,·,32µM,–
O=C(C[C@@H]1C/C=C\C[C@H](Cc2ccc(F)cc2)C(=O)OC[C@@H](Cc2c[nH]c3ccccc23)NC1=O)NCCO,·,·,·,–,12µM
COc1cc(/C=N/Nc2nncn2N)ccc1OCc1c(C)no[n+]1[O-],–,–,0.5µM,–,–
CN1C(=O)C(O)(CC(=O)c2cccc(-n3cccc3)c2)c2ccccc21 (centres undefined),–,–,–,?,–
Oc1cc(NCc2cccnc2)ccc1-c1nc2ccccc2o1,–,–,?,–,–
O=C(O)c1ccccc1NS(=O)(=O)c1ccc(NN=Cc2ccccc2F)c([N+](=O)[O-])c1,·,·,·,–,?
COc1ccc(NC(=S)Nc2ccc3nsnc3c2)cc1,4µM,–,–,–,–
SMILES,BLM inh,RECQ1 helicase,KDM4E inh,L3MBTL1 inh,APE1 inh
O=c1c(/C=N/Nc2ccccc2)c(Sc2nnnn2-c2ccccc2)nc2ccccn12,–,–,–,·,–
CCc1nc(SCC(=O)N2CCN(c3ccccc3)CC2)c2c(=O)n(C)c(=O)n(C)c2n1,–,–,–,–,–
COC(=O)C1=C(C)N(Cc2ccccc2)C(=O)N[C@H]1c1ccco1,–[12.4 µM],–[11.5 µM],?,·,–[12.4 µM]
CCN(C(=O)CSc1nnc(-c2ccc(F)cc2)c2ccccc12)C1CCS(=O)(=O)C1 (centres undefined),–,–,–,–,–
Cc1ccc(S(=O)(=O)N/N=C/c2ccccc2O)cc1[N+](=O)[O-],–,–,–,–,–
COc1ccc(-c2nn(-c3ccccc3)cc2/C=N/NC(=O)c2ccc3c(c2)OCO3)cc1,–,–,?,–,–
COc1ccc(C2C=C(c3ccc(Cl)c(Cl)c3)Nc3ncnn32)cc1 (centres undefined),–,·,·,·,·
Oc1ccc(-c2csc(-c3cccnc3)n2)cc1O,–,–,14µM,·,16µM
COC(=O)C1=CN(Cc2ccc(OC)cc2)C=C(C(=O)OC)C1c1cccs1,–,–,?,–,?
COc1cc(C2Nc3ccc4ncccc4c3C3=C2C(=O)CC(C)(C)C3)cc(OC)c1O (centres undefined),–,–,7.9µM,·,–
COc1cccc(/C=N/NC(=O)CNC(=O)COc2ccccc2)c1O,–,–,8.9µM,–,–
C=CCN(CC=C)C(=S)Nc1ccc2nsnc2c1,3.5µM,–,?,8.9µM,–
O=C(O)c1cccc(C(=O)O)n1,–,–,8.9µM,–,–
COc1ccc(-c2csc(N(CCCN(C)C)C(=O)c3ccccc3C)n2)cc1,–,·,·,35µM,–
COc1ccc(NC(=O)CSc2nnc(CN3CCOCC3)n2-c2ccccc2)cc1Cl,–,–,–,–,–
COc1cc(NC(=O)CN(C)S(=O)(=O)c2ccc3c(c2)CCC(=O)N3)cc(OC)c1,–,–,–,·,–
Oc1ccc(CNc2ccc(F)cc2)c2cccnc12,–,?,7.9µM,32µM,–
N#C/C(=C/c1ccc(N2CCCCC2)o1)C(=O)Nc1ccc2ccccc2c1,–,?,25µM,–,?
c1ccc(N2CCN(c3nc4ccccc4n4nnnc34)CC2)cc1,–,–,?,3.5µM,–
C[C@H]1c2cccc(O)c2C(O)=C2C(=O)[C@]3(O)C(O)=C(C(N)=O)C(=O)[C@@H](N(C)C)[C@@H]3[C@@H](O)[C@@H]21,–,?,20µM,·,?
Cc1ccc(CSCC(=O)N/N=C/c2cccc(OC3CSC3)c2)cc1,–,–,–,–,–
CC1(C)C2CCC1(C)C(OCC[N+](C)(C)CC(=O)OC1CCCCC1)C2 (centres undefined),–,–,–,–,–
O=C(C[C@@H]1C/C=C\C[C@@H](Cc2ccc(F)cc2)C(=O)OC[C@@H](Cc2c[nH]c3ccccc23)NC1=O)NCCO,·,·,·,–,–
O=C(CSc1nc2nc(-c3cccs3)cc(C(F)(F)F)c2c(=O)[nH]1)Nc1ccc(F)c(F)c1,?,–,?,28µM,?
COc1cc(-c2cc(-c3ccc(O)cc3)nc(N)c2C#N)ccc1O,–,–,–,–,–
SMILES,BLM inh,RECQ1 helicase,KDM4E inh,L3MBTL1 inh,APE1 inh
COc1cc(/C=C(\C#N)C(=O)NCCc2ccccc2)cc(OC)c1O,–,–,–,·,–
O=C(COc1ccc(Br)cc1Br)NC(=S)N1CCCc2ccccc21,–,–,–,·,–
CC/C=C\C/C=C\C/C=C\CCCCCCCC(=O)O,?,1.8µM!,?,?,–
CC(C)c1ccc(C(=O)CSc2ncn[nH]2)cc1,–,–,25µM,–,–
CCOc1ccc(/C=c2\sc3nc(-c4ccco4)nn3c2=O)cc1OCC,–,–,–,–,–
COc1ccc(CSCC(=O)N/N=C/c2ccccc2O)cc1,–,–,32µM,–,–
Cc1nc2[nH]c(=O)[nH]c(=O)c2[nH]1,–,–,–,·,–
O=C(Nc1ccnn1C1CCN(Cc2ccc(C#CCCO)cc2)CC1)c1cccc(F)c1,–,·,·,·,–
COc1cc(N=c2ssnc2Cl)c(OC)cc1Cl,–,–,12.6µM,–,–
c1ccc(Nc2c(-c3ccccc3)nc3ncccn23)cc1,–,·,·,·,·
N[C@H](C(=O)O)c1cc(O)cc(O)c1,–,?,16µM!,·,?
Cc1cc(C(=O)Cn2nnc(-c3ccc(Cl)cc3)n2)c(C)n1-c1ccccc1,–,–,–,–,–
